Data taken from PubChem BioAssay (EPA / NIEHS).
Activity calls are given as the source filed them. The calls were made as follows: active = hit-call score of the fitted dose curve at least 0.9, where 1 is the maximum; inactive = score below 0.9.

Assay: APR_HepG2_MitoMass_72hr: Apredica 72-hour HepG2 Assay for Mitochondrial Mass (AID 2282924);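 also: MitoTracker Red CMXRos stain intensity per cell imaged as mitochondrial mass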
Conditions: high-content imaging, actives raise or lower the signal
Description: APR_HepG2_72hr is a cell-based, multiplexed-readout assay that uses HepG2, a human liver cell line, with measurements taken at 72 hours after chemical dosing in a 384-well plate.APR_HepG2_MitoMass_72hr is one of 10 assay component(s) measured or calculated from the APR_HepG2_72hr assay. It is designed to make measurements of cell phenotype, a form of morphology reporter, as detected with fluorescence intensity signals by HCS Fluorescent Imaging technology.Data from the assay component APR_HepG2_MitoMass_72hr was analyzed into 1 assay endpoint. This assay endpoint, APR_HepG2_MitoMass_72hr, was analyzed with bidirectional fitting relative to DMSO as the negative control and baseline of activity. Using a type of morphology reporter, gain or loss-of-signal activity can be used to understand changes in the signaling. Furthermore, this assay endpoint can be referred to as a primary readout, because this assay has produced multiple assay endpoints where this one serves a signaling function. To generalize the intended target to other relatable targets, this assay endpoint is annotated to the cell morphology intended target family, where the subfamily is organelle conformation.
Cells were treated with dimethyl sulfoxide (DMSO) as a solvent control at a final concentration of 0.5% v/v or with compounds in DMSO with a resulting final DMSO concentration of 0.5% v/v. Compound treatment was done at concentrations of 0.39, 0.78, 1.56, 3.12, 6.24, 12.5, 25, 50, 100, and 200 uM in duplicate on each plate. Cells were treated with compounds for 1, 24, or 72 hr. Carbonyl […] m-chloro-phenylhydrazone (CCCP) and taxol were used as positive controls for mitochondrial function and cytoskeletal stability, respectively; DMSO served as the negative control for this experiment. Cells were fixed by the direct addition of 50 uL formaldehyde in Hank's Balanced Salt Solution (HBSS) to a final concentration of 3.7%. After incubation in the fixation medium for 30 min at room temperature (293-298 K), cells were rinsed twice with HBSS and treated with cell permeabilization buffer (16 uL of 0.5% Triton X-100) for 10 min at room temperature (293-298 K) before labeling. For mitochondrial membrane potential and mitochondrial measurements, pre-fixed cells were incubated with 50 uL of MitoTracker Red CMXRos (Invitrogen) at a concentration of 250 nM for 30 min before fixation. In the remaining cases, post-fixed cells were labeled by incubation with a multiplexed mixture of primary antibodies in HBSS for 60 min at room temperature (293-298 K) to detect immunoreactivity of c-Jun (1:500), phospho-histone H3 (1:100), phospho-histone H2A.x (1:200), p53 (1:400), alpha-tubulin (1:200) and Hoechst 33342 (2 ug/mL). Cells were labeled for multiplexed imaging on two separate plates: a) Hoechst 33342, MitoTracker Red, phospho-histone H3, and alpha-tubulin, and b) Hoechst 33342, phospho-histone H2A.x, and c-Jun. A final rinse with HBSS (50 uL) was performed before analysis. The primary and secondary antibodies for the proteins were phospho-histone H3 (rabbit anti-phospho-histone H3 and FITC-donkey anti-rabbit IgG), phospho-histone H2A.x (mouse anti-phospho-histone H2A.x and FITC-donkey anti-mouse IgG), c-Jun (rabbit anti-phospho-c-Jun and Cy3-donkey anti-rabbit IgG), p53 (sheep anti-p53 and Cy5-donkey anti-sheep IgG), alpha-tubulin (mouse anti-alpha-tubulin and Cy5-donkey anti-mouse IgG). These antibodies are available as the CellCiphr HepG2 assay kit (Millipore).Digital images of each well were captured using a Cellomics ArrayScan VTI (Thermo Scientific Cellomics) (0.8 NA objective, 0.63x optical coupler, and XF-93 filter set) at 20x magnification. The images were acquired using the autofocus feature of the ArrayScan instrument, which entails the following steps. First, the camera focuses on channel 1 (Hoechst 33342), where nuclei are identified. Second, a Z offset of 1 um is used for capturing mitochondria (MitoTracker Red). […]

| Compound | outcome | AC50 |
| --- | --- | --- |
| CCCCCCCCCCCCCCC | inactive |  |
| CCCCCCCCCCCCOS(=O)(=O)O | inactive |  |
| CCCCc1oc2ccccc2c1C(=O)c1cc(I)c(OCCN(CC)CC)c(I)c1 |  | 52.6 µM (active) |
| O=C(CCCN1CCC(O)(c2ccc(Cl)cc2)CC1)c1ccc(F)cc1 |  | 30.8 µM (active) |
| N=C(N)c1ccc(OCCCCCOc2ccc(C(=N)N)cc2)cc1 |  | 11.3 µM (active) |
| CCCCC=O | inactive |  |
| O=C1NS(=O)(=O)c2ccccc21 | inactive |  |
| Cc1[nH]nc2c1N=C(c1ccccc1Cl)c1cc([N+](=O)[O-])ccc1N2 |  | 0.248 µM (active) |
| CC(=O)Nc1ccc(O)cc1 | inactive |  |
| O=C(c1ccccc1)c1ccccc1 | inactive |  |
| CS(=O)(=O)c1ccc([C@@H](CC2CCCC2)C(=O)Nc2cnccn2)cc1Cl | inactive |  |
| CN(C)CCOC(c1ccccc1)c1ccccc1 | inactive |  |
| CN(Cc1cnc2nc(N)nc(N)c2n1)c1ccc(C(=O)N[C@@H](CCC(=O)O)C(=O)O)cc1 | inactive |  |
